LMP1 NFkB inh – reduces LMP1-driven NF-kappaB luciferase signal; LMP1-induced NF-kappaB luciferase reporter cells, luminescence; inhibition, % at 12.5 µM; 350,000 compounds, 0.69% hits; in the data active means inhibition above about 41%;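 further: 0% = neutral control wells and 100% = reference inhibitor control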
Glyco luc inh – blocks N-linked glycosylation in D54 reporter cells | D54 ERlucT glycosylation luciferase reporter, 24 h; percent of 100 nM tunicamycin response | reporter increase, % at 12.5 µM | 360,000 compounds, 0.23% hits | AID 588692;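 active means mean luciferase reporter signal, scaled so untreated is 0 and the glycosylation-blocking control 100, at or above a set limit in every replicate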;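 further: luciferase carries N-glycosylation sites so blocking glycosylation raises the light; 0% = median of neutral control wells and 100% = median of 100 nM tunicamycin wells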
PAX8 reporter – PAX8 transcriptional activity inhibition; RMG-I TPO-luciferase reporter, SteadyGlo, 24 h; AID 652154; 360,000 compounds, 1.2% hits; inhibition, % at 12.6 µM;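 active means mean replicate inhibition at least 60% with every replicate also reaching 60%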;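 further: luciferase light reporting Pax8 driven TPO promoter activity; plate controls were median of neutral control wells for no effect and mitoxantrone controls for full effect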
Shn3 inh set2 – inhibitors of Schnurri-3 3'UTR reporter in osteoblasts | Clone20 osteoblast Shn3 3'UTR firefly luciferase, 24 h | inhibition, % at 12.5 µM | 360,000 compounds, 0.52% hits;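 active means mean inhibition of at least 75% with every replicate also reaching 75%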;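 further: 0% = median of neutral control wells and 100% = pilot-screen positive control compound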
NSD2 HMT inh – NSD2 (human) methyltransferase inhibition; O96028; NSD2 peptide methylation, AlphaScreen, 120 min; inhibition, % at 12.5 µM; 310,000 compounds, 0.54% hits; in the data active means inhibition above about 50%
HIV Env fusion – HIV envelope-mediated fusion inhibition | HeLa-JRFL Env/CEM21 cell fusion, luciferase | inhibition, % at 12.3 µM | 360,000 compounds, 1.1% hits | AID 651610;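 active means mean replicate inhibition score of at least 50 and every replicate individually at or above 50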;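 further: 0% = plate neutral controls and 100% = maraviroc near 300 nM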
Numbers without * were called inactive; i = inactive; u = inconclusive; x = not tested or not shown; [ ] = remark or other dose. The list is not random: actives were taken first. Their share in the collection is about 2.8%.

SMILES	LMP1 NFkB inh	Glyco luc inh	PAX8 reporter	Shn3 inh set2	NSD2 HMT inh	HIV Env fusion
COc1ccc(-c2cc3ccccc3oc2=O)cc1NC(=S)NC(=O)c1ccc2c(c1)OCCO2	-53.1	70.2*	x	57.5	-0.6	-217.8
CCC(CO)Oc1cc(NCc2ccc(O)cc2)c2ncn(C(C)C)c2c1 (stereo not given)	2.5	1.5	8.0	-17.2	x	5.5
CCCC(=O)Nc1ccc2c(c1)OC[C@H](C)N(Cc1ccccc1)C[C@@H](C)[C@@H](OC)CN(C)C2=O	x	x	-1.0	x	x	1.3[16.7 µM]
CCCCCCCCN1C(=O)[C@H](CC(=O)NCCC(C)C)C[C@@]2(C(=O)OCC)CCCC=C12	x	x	-9.3	x	x	61.3*
O=C(COc1ccc2ccc(=O)oc2c1)NCCN1CCOCC1	-8.0	0.5	14.1	-21.5	23.6	-5.2
COc1ccc2c3c([nH]c2c1)[C@@H](CO)N(C(C)=O)CC31CN(Cc2ccccc2Cl)C1	x	x	31.8	x	x	x
Cc1cccc(N2C(=O)N3[C@H](c4ccc(F)cc4)[C@@H]4C(=O)N(C5CCCCC5)C(=O)[C@@H]4[C@]3(Cc3ccc(Cl)cc3)C2=O)c1	5.7	1.8	13.9	21.6	x	91.1*
CCC(=O)N(C)C[C@@H]1Oc2cc(C#Cc3ccccc3)ccc2S(=O)(=O)N([C@H](C)CO)C[C@H]1C	x	x	15.6	x	x	66.0*[16.7 µM]
CCCNC(=O)N1CC2(C1)CN(C(=O)COC)[C@@H](CO)c1[nH]c3cc(OC)ccc3c12	x	x	-31.4	x	x	x
COc1ccc(C2=NNC(=Nc3cc(S(=O)(=O)N(C)C)ccc3C)SC2)c(OC)c1	-3.4	-7.3	103.2*	x	x	66.6*
CSCCC(NC(=O)c1cccc(C)c1)C(=O)OCC(=O)N1CCOCC1 (stereo not given)	x	x	x	x	-1.7	x
COc1ccc(CN(C)C[C@@H]2Oc3ccc(NC(=O)Nc4ccccc4)cc3CC(=O)N([C@@H](C)CO)C[C@H]2C)cc1	x	x	x	x	x	2.7[16.7 µM]
Nc1nc(F)nc2c1ncn2[C@@H]1O[C@H](CO)[C@@H](O)[C@H]1O	91.1*	-16.1	107.6*	95.7*	x	73.4*
COc1ccc(C2=Nn3c(nnc3-c3cc(C)[nH]n3)SC2)cc1	13.0	12.9	4.9	5.0	-0.1	10.6
Cc1ccc(S(=O)(=O)N2CCCc3ccccc32)cc1	-9.6	8.2	4.3	-17.1	-3.4	2.3
O=C1C(Cl)=C(Nc2ccc3cn[nH]c3c2)C(=O)c2ccccc21	11.6	-21.6	81.0*	96.5*	x	-59.9
CCOc1ccc(S(=O)(=O)N2CCC(C(=O)NCCc3ccc(S(N)(=O)=O)cc3)CC2)cc1	48.9*	-0.6	-8.4	5.7	-4.0	11.0
COc1ccccc1NC(=O)CC(c1ccc(OC(C)C)cc1)c1ccccc1OC (stereo not given)	54.1*	-2.8	-2.1	18.2	-2.9	18.8
CN(C)C(=O)C[C@@H]1CC[C@@H]2[C@H](COc3ccc(NC(=O)c4ccc(F)c(F)c4)cc3C(=O)N2C)O1	x	x	-17.6	x	x	13.0[16.7 µM]
C=CC[n+]1c(-c2ccc(OCC)cc2)csc1NNC(=O)Nc1ccccc1	-2.2	-3.7	x	88.0*	-1.7	61.4*
C[C@H](CO)N1C[C@H](C)[C@@H](CN(C)S(=O)(=O)c2ccc(Cl)cc2)Oc2c(NC(=O)c3nc4ccccc4s3)cccc2C1=O	x	x	72.5*	x	x	-3.8[16.7 µM]
CCCC(=O)OCCNc1cc(Sc2nc3ccccc3[nH]2)c2nonc2c1[N+](=O)[O-]	11.5	-8.0	85.6*	93.0*	-0.7	-31.5
C[C@H](CO)N1C[C@H](C)[C@H](CN(C)C(=O)c2ccccc2)Oc2cc(C#CC3(O)CCCC3)ccc2S1(=O)=O	x	x	x	x	x	-12.9[16.7 µM]
NC(=S)N/N=C/c1ccccc1	3.1	1.5	11.9	6.0	32.7	-49.5
COc1cc(NCCCCCCN)c2ncccc2c1OC	56.4*	8.7	18.9	6.8	x	-28.7
SMILES	LMP1 NFkB inh	Glyco luc inh	PAX8 reporter	Shn3 inh set2	NSD2 HMT inh	HIV Env fusion
CCOCCOC(=O)c1[nH]c2c(c1C)C(=O)CC(c1ccccc1)C2 (stereo not given)	4.6	9.8	81.9*	29.7	-3.4	i
C[C@H](CO)N1C[C@H](C)[C@H](CN(C)Cc2ccccc2)Oc2ccc(NS(=O)(=O)c3cn(C)cn3)cc2C1=O	x	x	-2.5	x	x	12.8[16.7 µM]
CO[C@@H]1CN(C)C(=O)c2ccc(NC(=O)C3CCCCC3)cc2OC[C@@H](C)N(C(=O)Nc2ccc(C(F)(F)F)cc2)C[C@H]1C	x	x	30.9	x	x	x
Cc1ccnc(NC(=O)c2cccc(NC(=O)c3ccc(Cl)c(Cl)c3)c2)c1	86.0*	0.1	-37.4	-10.0	-7.1	-4.9
C[C@@]12C(=O)Nc3cc(Cl)ccc3C(=O)N1[C@H]1c3ccccc3OC[C@@H]1[C@@H]2c1ccccc1	-7.2	31.4*	x	24.5	x	x
Brc1ccc2ncnc(NCc3ccccc3)c2c1	59.9*	-12.5	x	75.4	-3.9	x
CCOCCCn1c(SCC(=O)NCc2ccco2)nc2c(sc3ccccc32)c1=O	1.2	1.2	x	8.2	-3.6	56.3*
COc1ccc2c(c1)[C@H]1[C@H](CO2)[C@H](c2ccccc2)[C@]2(C)C(=O)Nc3cc(F)ccc3C(=O)N12	5.5	40.9*	13.0	6.9	x	33.7
C[C@H]1CN([C@@H](C)CO)C(=O)Cc2cc(NS(=O)(=O)c3ccc(F)cc3)ccc2O[C@@H]1CN(C)Cc1ccc(C(=O)O)cc1	x	x	x	x	x	10.2[16.7 µM]
CCc1ccc(CNC(=O)C2CCCN(c3nnc(C)c4c(C)n(-c5ccccc5)nc34)C2)cc1 (stereo not given)	17.1	11.2	89.5*	42.2	2.0	36.7
C[C@@H]1CN([C@@H](C)CO)C(=O)c2c(c3ccccc3n2C)-c2ccccc2CO[C@H]1CN(C)C(=O)Nc1ccc2c(c1)OCO2	x	x	96.5*	x	x	14.4[16.7 µM]
COc1ccc2c3c([nH]c2c1)[C@@H](CO)N(C(=O)Nc1cccc(F)c1)CC31CN(S(=O)(=O)c2cccc(C)c2)C1	x	x	x	x	x	79.9*[16.7 µM]
Cc1ccc(S(=O)(=O)NCC[C@@H]2CC[C@@H](NC(=O)Nc3ccccc3F)[C@H](CO)O2)cc1	x	x	11.1	x	x	1.8[16.7 µM]
c1ccc2c(-c3ccncc3)c[nH]c2c1	76.6*	-1.1	x	-9.0	0.1	x
Cc1noc(C)c1S(=O)(=O)Nc1ccc2c(c1)C(=O)N([C@H](C)CO)C[C@H](C)[C@@H](CN(C)C(=O)Nc1ccc3c(c1)OCO3)OCCCC[C@H](C)O2	x	x	x	x	x	-24.6[16.7 µM]
O=C(CCCN1C(=O)S/C(=C\c2ccccc2)C1=O)NNC(=O)c1ccccc1O	u	-4.4	57.5	28.2	-1.3	71.2*
CN(C)C(=O)C[C@@H]1CC[C@@H]2[C@H](COc3ccc(NC(=O)C4CC4)cc3C(=O)N2C)O1	x	x	8.6	x	x	x
COc1cccc(-c2cccc(-c3nc(C(=O)NCc4ccc(Oc5ccccc5)cc4)cc4c3[C@@H](CCO)N(S(=O)C(C)(C)C)C4)c2)c1 (stereo not given in full)	x	x	7.7	x	x	x
O=c1c2ccccc2nnn1CSc1nnc(COc2ccc(Cl)cc2)n1Cc1ccco1	2.6	-4.0	x	20.5	1.8	70.4*
O=S(=O)(NCC[C@@H]1CC[C@@H](NS(=O)(=O)c2ccccc2Cl)[C@@H](CO)O1)c1ccc(Cl)cc1	x	x	3.2	x	x	-3.9[16.7 µM]
